Compounds with a hit are over-represented: about 8% of the library has one in this group of screens.
SARS PLP yeast: SARS-CoV PLP inhibition in yeast; AID 485353; actives 0.19% (n = 330,000); S. cerevisiae expressing SARS-CoV PLpro, growth rescue; Potency, µM (highest dose often 32.9 µM), for inactives: top-dose activity, positive = growth rescue, hits mostly activators; calls by dose curve; also: potency is read from the fitted curve at half-maximal effect; 0% is about no effect; nearly all actives have a fitted effect of over 55% in size
MARV entry inh: inhibitors of Marburg virus binding or cell entry. Marburg virus pseudotyped entry inhibition, cell reporter. Potency, µM (titrated, usually from 37.8 µM), for inactives: at the top dose activity change, negative = inhibition, hits mostly inhibitors. actives 1.8% (n = 300,000). AID 540276; calls by dose curve; tested in HEK293 cells; also: potency is read from the fitted curve at half-maximal effect; % is scaled to controls: 0 for no effect and ±100 for the full control effect
Lassa entry inh: inhibitors of Lassa virus binding or cell entry; Lassa virus pseudotype entry inhibition, cell reporter; Potency, µM (highest dose often 37.9 µM), inactives show at the top dose activity change, negative = inhibition, hits mostly inhibitors; actives 1.2% (n = 300,000); calls by dose curve; tested in HEK293 cells; also: potency is read from the fitted curve at half-maximal effect; % is scaled to controls: 0 for no effect and ±100 for the full control effect; nearly all actives have a fitted effect of over 50% in size
HCV inh: inhibitors of hepatitis C virus infection | Huh7.5.1 HCVcc-Cre infection, luciferase reporter, 44 h | Potency, µM (doses to about 41.8 µM), inactives show at the highest dose activity change, negative = inhibition, usual class: inhibitors | actives 3.4% (n = 340,000) | AID 651820; active = well fitted inhibition curve with a large enough effect; inconclusive = small, poorly fitted or top-dose-only effect, or another doubt; inactive = no such curve, though single readings can be large or run the other way; also: potency is read from the fitted curve at half-maximal effect; % is scaled to controls: 0 for no effect and ±100 for the full control effect
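Antiviral activity was scored by luciferase reporter output from cells infected with HCVcc-Cre (~0.5 moi) in presence of compound, 44 h infection period, cells seeded 1,000/well 4 h prior.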
HCMV inh: blocks human cytomegalovirus replication; HFF cells, HCMV-luciferase reporter, 72 h; stronger effect = lower value; activity change, negative = inhibition, % at 57.5 µM; actives 4.5% (n = 410,000); in the data active = activity change below about -60%; inconclusive = no clear call, values can overlap the other calls; inactive = above about -39%; also: % is scaled to controls: 0 for no effect and ±100 for the full control effect
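Cell-based, HFFs, 1000 cells/well, 16 h 37C; cpds in DMSO + HCMV-luc, MOI 1 PFU/cell; 72 h 37C; OneGlo luminescence after 5 min RT; norm. to buffer vs Salinomycin 10uM.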
FMDV antiviral: foot and mouth disease virus antiviral activity; FMDV antiviral cell-based qHTS; Potency, µM (titrated, usually from 57.9 µM), for inactives: at the top dose activity change, negative = inhibition, most hits filed as inhibitors; actives 1.2% (n = 410,000); calls by dose curve; tested in HEK293T cells; also: read-out not given here; potency is read from the fitted curve at half-maximal effect; % is scaled to controls: 0 for no effect and ±100 for the full control effect; nearly all actives have a fitted effect of over 45% in size
* hit, by the source's call; u = inconclusive; x = not tested or not shown; ! = not confirmed by another sample; [ ] = another dose, or the depositor's remark.

SMILES	SARS PLP yeast	MARV entry inh	Lassa entry inh	HCV inh	HCMV inh	FMDV antiviral
O=c1c2cnn(-c3ccccc3)c2nc(-c2cccs2)n1-c1cccc(Cl)c1	0.6%	u	-29.2%	u	-75.7*	u
O=c1c2[nH]c3ccc(F)cc3c2nc2n1CCCS2	-5.3%	-0.8%	1.4%	u	46.4	0.5%
CCN(CC)S(=O)(=O)c1ccc2c(c1)c(=O)c(C(=O)NCc1ccccc1OC)cn2C	x	14.2%[46.1 µM]	u	x	u	0.0%
N#CC1(C#N)COC23CCCCC2C1(C#N)C(=N)O3 (stereo unspecified)	15.2%	22.1%	22.1%	-19.1%	167.7	-6.0%
c1ccc(CNc2ncnc3sc4c(c23)CCCC4)nc1	-0.8%	-16.9%	6.9%	u	u	u
CC(C)(C)NC(=O)COC(=O)c1ccc2c(c1)C(=O)N(Cc1ccco1)C2=O	1.0%	1.6%[46.1 µM]	-8.6%	23.3%	-12.8	-2.3%
CCn1nc(C)cc1C(=O)N1CCC2(CC1)c1ccccc1[C@@H](NC(=O)c1cccnc1)[C@@H]2O	x	x	x	x	x	-11.0%
O=C(NCCNc1ccnc2cc(Cl)ccc12)c1ccccc1F	0.0%	x	x	12.6µM*	-61.7*	u
Cc1cccc(C)c1NC(=O)CN1CCN(CC(=O)NCC2(N3CCCCC3)CCCCC2)CC1	0.5%	x	x	4.9%	-24.6	-10.4%
COc1ccc2oc(=O)c(C(=O)Nc3ccc(C(=O)O)cc3)cc2c1	x	x	16.8%[46.1 µM]	x	18.1	-5.9%
CCCOC(=O)/C(=C\c1ccc([N+](=O)[O-])o1)NC(=O)c1ccccc1	-16.6%	-6.8%	-5.1%	14.1µM*	-12.2	-0.8%
CCCOc1ccc(Cc2c(Cl)nc(SC)nc2N(C)C)cc1	-31.2%	u	u	u	-66.8*	u
CCCCNC(=O)C1C(c2ccc(C(F)(F)F)cc2)=Nc2ccccc2N1C(=O)c1ccc2nc(C)[nH]c2c1 (stereo unspecified)	x	x	x	x	-86.4*	32.6%
CC/C(C)=N\Nc1nc(-c2cc3cc(OC)ccc3oc2=O)cs1	-2.3%	u	-25.0%[46.1 µM]	8.91µM*	29.8	-9.1%
CCc1ccccc1NC(=O)Cn1c(=O)n(Cc2ccco2)c(=O)c2ccccc21	x	-12.6%[46.1 µM]	24.7%[46.1 µM]	x	2.9	-0.3%
Cc1ccc(C(=O)NCc2ccco2)cc1S(=O)(=O)Nc1cccc(C)c1C	7.8%	20.6µM*	u	u	0.4	-101.2%
COc1cccc(NC(=O)Cn2cc(C(=O)c3ccccc3)c3ccccc32)c1	x	u	u	x	u	-27.2%
N/C(=N\OC(=O)c1ccccc1[N+](=O)[O-])c1ccccn1	-14.3%	u	u	-15.8%	-29.3	-57.7%
CC(C)Oc1ccc(CNC(=O)c2cccc(NC(=O)N3CCSc4ncccc43)c2)cc1	x	x	-20.8%[46.1 µM]	x	u	u
O=C(OCc1cn([C@H]2CN(CC3CCCCC3)[C@@H](c3ccc(Cl)cc3)C[C@H]2O)nn1)c1ccccc1	x	14.1µM*	x	x	x	x
CCOc1ccccc1-n1c(O)c(C=Nc2ccc(N(CC)CC)cc2)c(=O)[nH]c1=O	2.8%	-25.3%	u	-18.4%	-86.9*	-31.7%
CCCCOc1ccc(CN2CCSCC2)cc1	-1.9%	x	x	13.4%	14.0	26.2%
COc1ccc(NC(=O)c2cccc(N3C(=O)C4C5C=CC(C6CC56)C4C3=O)c2)cc1 (stereo unspecified)	-0.8%	u	-19.4%	x	-8.2	39.8µM*
CC1(C)Cn2c(nc(=O)c3c2NCN(CCc2ccccc2)C3)S1	2.2%	x	x	x	x	x
O=C(Cc1cccc2ccccc12)NC(NC(=S)Nc1ccccc1Cl)C(Cl)(Cl)Cl (stereo unspecified)	19.3%	5.62µM*	u	u	-38.9	-19.9%
SMILES	SARS PLP yeast	MARV entry inh	Lassa entry inh	HCV inh	HCMV inh	FMDV antiviral
Cc1sc2ncnc(NCc3cccnc3)c2c1C	-0.1%	-16.9%[46.1 µM]	-0.2%[46.1 µM]	u	-61.1*	-15.7%
C=CCSc1nnc(C2CCCN(Cc3ccccc3O)C2)n1C (stereo unspecified)	x	x	x	x	x	3.0%
O=C(O)c1cccc(N2C(=O)C=CC2=O)c1	x	x	x	x	-16.5	-14.5%
CCCC(=O)NC(c1ccco1)c1cc([N+](=O)[O-])c2cccnc2c1O (stereo unspecified)	u	u	u	-4.5%	-63.8*	-29.7%
O=C1C[C@H](NCc2ccc3c(c2)OCO3)C(=O)N1Cc1ccc2c(c1)OCO2	x	25.6%	x	x	x	x
CN(C(=O)c1cccc(NC(=O)C2CCN(C(=O)OC(C)(C)C)CC2)c1)C1CCCCC1	-24.3%	x	x	10µM*	-9.2	u
CCOC(=O)N1CCN(C(=O)CN(c2cc(Cl)ccc2OC)S(=O)(=O)c2ccccc2)CC1	-1.0%	6.7%	u	-7.2%	-92.3*	28.7%
Cc1cccc(N(CC(=O)NCCSc2nc3ccccc3s2)S(=O)(=O)c2ccccc2)c1	1.8%	-6.8%	x	2.4%	x	x
COc1ccc(N(Cc2ccccc2)C(=O)c2nc(SC)ncc2Cl)cc1	x	u	-23.7%[46.1 µM]	x	-21.0	0.0%
COc1ccc(OC)c(NC(=O)CN(c2ccccc2OC)S(=O)(=O)c2ccc(C)cc2)c1	x	-22.9%[46.1 µM]	u	x	-100.1*	-23.5%
CC(=O)c1ccc(Nc2nc(=O)c3cccnc3s2)cc1	x	u	u	-1.7%	0.3	47.5%
CCN(CC)CCCNC(=O)c1oc2ccc(S(=O)(=O)N3CC(C)CC(C)C3)cc2c1C (stereo unspecified)	1.0%	10µM*	u	22.4µM*	-98.2*	15.4%
COc1ccccc1N1CCN(C(=O)Cn2ncc3c(=O)oc4ccc(C)cc4c32)CC1	x	u	-15.1%[46.1 µM]	x	-4.2	0.0%
Oc1cc(Nc2ccncc2)cc2cccnc12	-3.5%	x	x	x	-24.8	-17.5%
O=C(NCC1Cc2cccc(-c3cncnc3)c2O1)C1CC1 (stereo unspecified)	x	x	x	x	x	-14.0%
CCCCOc1ccc(CNC(=O)C2CCN(c3nnc(-n4cccc4CNc4ccc(C)cc4)s3)CC2)cc1	x	-2.2%[46.1 µM]	x	x	5.9	-12.2%
NNc1nc(C(F)(F)F)nc2ccccc12	-2.1%	0.5%[46.1 µM]	-16.8%	10.6%	22.3	-1.2%
OC1CCCC1NCc1ccnc2cc(Cl)ccc12 (stereo unspecified)	x	u	0.8%[46.1 µM]	1.0%	-5.4	-7.5%
COc1ccc(NC(=O)c2cn(-c3ccccc3)nc2-c2ccncc2)cc1	-1.3%	u	12.5%[46.1 µM]	-15.9%	-22.9	-21.0%
COc1ccccc1N(CC(=O)NCCSCc1cccc(C)c1)S(=O)(=O)c1ccccc1	-1.1%	u	u	12.6µM*	-36.9	u
CCOc1ccccc1NC(=O)CN1C(=O)COc2ccc(S(=O)(=O)N3CCCCCC3)cc21	x	x	-5.2%[46.1 µM]	x	-21.1	4.0%
CCOc1ccc2nc(N(CCN(CC)CC)C(=O)c3cccc([N+](=O)[O-])c3)sc2c1	2.0%	u	u	-11.5%	-28.3	-4.6%
O=C(NCc1ccccc1F)C1CCN(c2nn3cc(-c4ccc(F)cc4)nc3s2)CC1	x	x	u	x	0.0	35.1%
CC(CNC(=O)C1CCN(C(=O)c2cc3sccc3n2C)CC1)c1ccccc1 (stereo unspecified)	x	0.7%[46.1 µM]	x	x	-6.1	-19.7%
CCOC(=O)N1CCN(C(=O)C(NC(=O)c2ccc(C(C)(C)C)cc2)C(C)C)CC1 (stereo unspecified)	0.5%	x	x	u	-61.7*	-27.8%
